# From PubChem BioAssay
# BoNT A protease: BoNT/A light chain protease inhibitors, primary screen, biochemical, flow cytometry, MLPCN library | Botulinum neurotoxin type A light chain protease (Clostridium botulinum A str. ATCC 3502) | multiplex microsphere protease substrate cleavage | inhibition, % at 10 µM | 360,000 tested, 0.17% active | AID 588499, 2011; in the data active means inhibition above about 30%; inconclusive means no clear call, values can overlap the other calls; further: plate controls were buffer without enzyme for full effect and enzyme alone for no effect
# BoNT-F LC inh: BoNT/F light chain protease inhibitors, primary screen, biochemical, flow cytometry, MLPCN library. Botulinum neurotoxin type F light chain protease (Clostridium botulinum). 360,000 tested, 0.22% active. inhibition, % at 10 µM. Multiplex microsphere protease cleavage assay; in the data active means inhibition above about 35%, passing the limit was not always enough; inconclusive means no clear call, values can overlap the other calls; further: plate controls were buffer without enzyme for full effect and enzyme alone for no effect
# PfHsp40 rescue: rescue of yeast from PfHsp40 toxicity, primary screen, S. cerevisiae, ATP luminescence; S. cerevisiae expressing PfHsp40, growth rescue; growth rescue, % at 12.5 µM; 340,000 tested, 0.68% active; AID 504582, 2011; in the data active means growth rescue above about 28%, passing the limit was not always enough; inconclusive means no clear call, values can overlap the other calls;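 further: yeast W303a lacking pdr1 and pdr3 grown in galactose medium; growth measured after three days at 30 °C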
# Bead autofluor: flagged as autofluorescent in microsphere protease counterscreen | AID 624483 | compound autofluorescence counterscreen, microsphere flow cytometry; hits give high values | fluorescence intensity (concentration not given with the values) | 360,000 tested, 3.1% active; in the data active means fluorescence intensity above about 16000; inconclusive means no clear call, values can overlap the other calls
# Anthrax LF inh2: Bacillus anthracis LF protease inhibitors, primary screen, biochemical, multiplex microsphere, MLPCN library; Lethal factor (Bacillus anthracis), P15917; multiplex microsphere protease cleavage assay; inhibition, % at 10 µM; 360,000 tested, 0.12% active; AID 588501, 2011; in the data active means inhibition above about 30%; inconclusive means no clear call, values can overlap the other calls; further: plate controls were buffer without enzyme for full effect and enzyme alone for no effect
# MazEF act: activators of E. coli MazEF toxin-antitoxin RNase, primary screen, biochemical, fluorescence, uHTS. FAM/BHQ RNA-DNA oligo cleavage fluorescence, 5 h. activation, % at 20 µM. 350,000 tested, 0.32% active. AID 504720, 2011; in the data active means activation above about 50%
# BoNTA LC inh 2: BoNT/A light chain protease inhibitors, confirmation, biochemical, flow cytometry, cherry pick 2; shares compounds with BoNT A protease; multiplex microsphere protease cleavage assay; AID 602325, 2012; inhibition, % at 10 µM; 150 tested, 10% active; in the data active means inhibition above about 24%
# Anthrax LF CP2: Bacillus anthracis LF protease inhibitors, confirmation, biochemical, multiplex microsphere. shares compounds with BoNT A protease. multiplex microsphere protease cleavage assay. inhibition, % at 10 µM. 150 tested, 7% active
# BoNTF LC inh 2: BoNT/F light chain protease inhibitors, confirmation, biochemical, flow cytometry, cherry pick 2; shares compounds with BoNT A protease; multiplex microsphere protease cleavage assay; 150 tested, 7% active; inhibition, % at 10 µM; AID 602336, 2012
# * hit, by the source's call; ? = inconclusive; . = not tested or not shown. An excerpt weighted towards active compounds, which were near 4.3% of everything screened. Unless noted, no stated cut-off is given here; in the data, active means inhibition above about 25%; inactive means the rest.
SMILES,BoNT A protease,BoNT-F LC inh,PfHsp40 rescue,Bead autofluor,Anthrax LF inh2,MazEF act,BoNTA LC inh 2,Anthrax LF CP2,BoNTF LC inh 2
COc1cccc(C(CNC(=O)C2CCN(C(=O)Nc3ccccc3)CC2)N(C)C)c1 (stereo unspecified),0.7,-0.5,-0.1,3954,0.6,1.7,.,.,.
CC(=O)c1nn(-c2ccccc2)cc1C(=O)c1cccc(Br)c1,0.4,2.1,0.1,1907,-0.7,-9.3,.,.,.
CCC(=O)NCCn1c(C)cc2ccccc21,25.8,19.8,0.5,5062,33.2*,-9.0,34.0*,1.6,27.8*
COc1ccc(C(=O)OCC(=O)c2c[nH]c3ccccc23)c(OC)c1,-4.4,-5.1,-0.2,8458,-3.2,16.0,2.7,-1.0,1.7
CC(=NNc1nc2ccccc2o1)c1cc2ccccc2cn1,50.8*,74.3*,-0.2,3176,58.9*,3.2,16.2,26.0*,53.9*
Cc1cc2ccccc2n1CCNC(=O)COc1ccccc1,84.4*,-87.7,0.6,1122,-63.3,-14.9,77.2*,49.7*,-14.0
COc1ccc(Cc2c(-c3ccc(OC)c(OC)c3)nc3c(C)cc(Br)cn23)c(C)c1,31.6*,-3.1,.,7593,20.0,.,10.7,8.5,-1.8
CN(CC(=O)NC1CCN(Cc2ccccc2)CC1)S(=O)(=O)c1ccc(Cl)cc1,14.4,74.2*,-0.5,4359,54.2*,6.9,7.6,8.1,21.1
CCC(NC(=O)c1ccccc1NC(=O)C(C)(C)C)C(=O)N1CCCC1 (stereo unspecified),-4.3,-14.2,0.1,3863,4.2,5.5,.,.,.
O=C(c1ccccc1F)c1cn(Cc2ccc(F)cc2)c2ccccc12,-0.2,-3.5,0.7,2365,1.8,-9.3,.,.,.
COc1ccccc1N1CCN(c2ccc3c(c2)S(=O)(=O)c2cccc(C(=O)NCc4cccc(F)c4)c2C3=O)CC1,0.3,-2.6,.,3870,-10.5,-1.5,1.5,-2.5,-3.5
O=C(NC1CCCCC1)c1cccc2c1C(=O)c1ccc(N3CCC(Cc4ccccc4)CC3)cc1S2(=O)=O,26.2,14.2,-0.5,5311,34.1*,-693.4,8.4,8.2,12.1
Cc1cc2ccccc2n1CCNC(=O)C(C)(C)C,96.1*,-15.6,1.0,2350,12.4,-13.9,10.6,9.6,11.3
COc1ccccc1N1CCN(/N=C/c2cc(OC)c(O)c(OC)c2)CC1,-1.0,4.1,0.4,10923,2.5,7.5,.,.,.
O=C(NCc1ccncc1)C(=O)N/N=C/c1ccc(OCc2ccccc2)cc1,-0.9,-3.0,0.2,3366,-3.0,-13.4,.,.,.
O=C(OCC(=O)c1c[nH]c2ccccc12)c1ccc(OC(F)F)cc1,1.8,-5.2,.,3716,3.9,3.6,2.2,2.2,-0.5
O=C(OCC(=O)c1c[nH]c2ccccc12)c1cccc([N+](=O)[O-])c1,33.4*,-11.5,5.4,5658,39.2*,7.2,14.5,13.7,-0.4
Oc1ccccc1O,-1.3,-7.3,-0.6,6044,-7.3,1.4,.,.,.
NC(=O)c1ccccc1OCC(=O)Nc1ccc2c(c1)OCCO2,-18.6,-27.5,-0.5,10023,-8.3,-15.6,.,.,.
CN(C)CCNC(=O)c1cccc2nc3c(ccc4ccccc43)nc12,44.4*,14.0,-0.8,3507,42.2*,2.4,18.5,19.6,8.0
CC/C(=N\NC(=O)c1nnn(-c2nonc2N)c1-c1cccs1)c1ccccc1,-0.8,0.0,0.1,5535,0.8,-1.1,.,.,.
Cc1cc2cc(CNC(=O)c3ccc(C)c([N+](=O)[O-])c3)ccc2[nH]1,64.8*,-89.0,19.9,3000,-68.9,6.4,4.1,3.3,7.9
CC1Sc2ccc(C(=O)NCc3ccccn3)cc2NC1=O (stereo unspecified),-2.5,-3.7,-1.7,4512,-7.7,2.7,.,.,.
CC(CNC(=O)Cn1cnc2c(NCc3ccccc3)ncnc21)c1ccccc1 (stereo unspecified),0.1,-4.0,1.3,3889,5.2,2.9,.,.,.
CCOC(=O)C1CCN(C(=O)c2ccc(OCC(=O)Nc3cccc(C(F)(F)F)c3)c(OC)c2)CC1,-6.4,-10.5,0.9,?,-9.5,1.6,.,.,.
SMILES,BoNT A protease,BoNT-F LC inh,PfHsp40 rescue,Bead autofluor,Anthrax LF inh2,MazEF act,BoNTA LC inh 2,Anthrax LF CP2,BoNTF LC inh 2
COc1ccc(NC(=O)C[C@H]2C(=O)N(C3CCCCC3)C[C@@H]2c2ccc(OC)cc2)cc1,-0.2,2.3,.,3076,0.1,7.0,.,.,.
O=C(COC(=O)c1cccc(S(=O)(=O)N2CCCCC2)c1)NCc1cccc(Cl)c1,0.0,4.2,.,2856,2.4,0.4,.,.,.
Cn1ccc2c(-c3ccc(CO)cc3)cc3c(c21)C1CCC3C1 (stereo unspecified),5.1,-13.7,.,5459,7.4,.,4.3,2.5,6.7
COc1cccc(C(=O)OCC(=O)c2c[nH]c3ccccc23)c1OC,0.8,7.1,-0.7,2872,2.6,-8.6,1.4,-1.4,-1.7
Cc1c(C)c2ccc(OC(C)C(=O)NC3CCN(Cc4ccccc4)CC3)cc2oc1=O (stereo unspecified),0.5,4.1,1.4,5951,1.6,1.6,.,.,.
COc1cc(CC(=O)OCC(=O)c2c[nH]c3ccccc23)cc(OC)c1OC,50.2*,-13.1,-0.5,10228,24.6,-0.3,14.8,15.9,-1.2
CC(OC(=O)c1ccncc1)C(=O)Nc1ccc([N+](=O)[O-])cc1Cl (stereo unspecified),-1.1,-4.9,-0.3,4602,-2.5,11.1,.,.,.
Cc1[nH]c2ccccc2c1C(=O)COC(=O)c1ccccc1O,-0.9,-2.4,-0.9,3305,0.3,11.7,5.2,4.1,15.7
COc1ccc(-c2nc3c(Cl)cc(C(F)(F)F)cn3c2Cc2ccsc2)cc1OC,3.0,-0.7,.,5804,-5.2,.,14.7,-1.9,13.4
Cc1ccccc1-c1cc2c(c3c1ccn3C)C1CCC2C1 (stereo unspecified),6.5,-12.7,.,5502,9.1,.,3.5,1.3,-3.7
Cn1ccc2c(-c3ccc(C(F)(F)F)cc3)cc3c(c21)C1CCC3C1 (stereo unspecified),2.4,2.5,.,5818,-11.7,.,1.8,-2.2,-5.9
C/C(=N\NC(=S)NCCc1ccccc1)c1cccc(Br)c1,-1.0,-4.6,-0.9,3224,-11.8,-7.2,.,.,.
Cc1cc2cc(CNC(=O)C3CC3)ccc2n1C,18.3,6.0,0.9,13924,26.9,-16.0,.,.,.
Fc1ccc(-c2nc3ccc(Br)cn3c2Cc2ccsc2)cc1,32.0*,-3.4,.,6185,24.6,.,13.6,11.1,0.2
